Rows were chosen to be rich in hits. Some 0.59% of all compounds tested hit in one or more screens of this group.
LDHA inh: LDHA (human) enzyme inhibition. activity change, % (values are at about 110 or 230 µM). 480,000 compounds, 0.15% hits. AID 1347041. purified LDHA, NADH/diaphorase-resazurin fluorescence; hits give low values. P00338; in the data active = activity change below about -30%; inconclusive = mostly about -25% to -30%;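 also: plate controls were DMSO wells for no effect and wells without enzyme for full effect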
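Remaining NADH was detected by diaphorase (0.133 mg/mL) converting 37 µM resazurin to fluorescent resorufin, read at 0 and 20 minutes. The preceding 5-minute room-temperature reaction used 2 nM LDHA, 0.2 mM sodium pyruvate and 0.06 mM NADH at pH 7.4.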
Vif-APOBEC3G blk: inhibitors of Vif-APOBEC3G interaction; 410,000 compounds, 0.076% hits; HeLa A3G-eYFP + Vif (tagged APOBEC3G with the HIV-1 protein that degrades it), YFP fluorescence, overnight; Q9HC16; AID 602310; Potency, µM (highest dose often 46.1 µM), for inactives: at the top dose activity, negative = active, usual class: inhibitors; also: potency is read from the fitted curve at half-maximal effect; % is scaled to controls: 0 for no effect and ±100 for the full control effect; nearly all actives have a fitted effect of over 60% in size
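HeLa cells stably expressing Vif and C-terminally eYFP-tagged A3G, seeded overnight at 37 deg C, then exposed to compound by pintool overnight at 37 deg C. Rise in yellow fluorescence (Ex 488/Em 500-530, Acumen) marks blocked Vif-driven A3G degradation.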
mIDH1 inhibitor: inhibitors of human mutant IDH1 R132H; O75874; Potency, µM (highest dose often 76.6 µM), inactives show at the top dose activity change, negative = inhibition, most hits filed as inhibitors; 390,000 compounds, 0.093% hits; IDH1-R132H enzyme, NADPH consumption, diaphorase/resazurin fluorescence; also: potency is read from the fitted curve at half-maximal effect; % is scaled to controls: 0 for no effect and ±100 for the full control effect; nearly all actives have a fitted effect of over 65% in size
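IDH1-R132H (0.5 ug/mL dispensed) in pH 7.5 Tris buffer was preincubated 30 min with compound, then given a substrate mix of 0.016 mM NADPH and 2 mM alpha-KG for 80 min at room temperature; remaining NADPH was read by diaphorase/resazurin fluorescence.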
Vif-A3F inh: Vif-A3F binding inhibition; HeLa A3F-eYFP + Vif (tagged APOBEC3F with the HIV-1 protein that degrades it), YFP fluorescence increase; Potency, µM (titrated, usually from 46.1 µM), for the others: at the top dose activity, negative = active; 390,000 compounds, 0.2% hits; also: potency is read from the fitted curve at half-maximal effect; % of control where 0% means no effect; nearly all actives have a fitted effect of over 65% in size
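HeLa cells stably expressing Vif plus C-terminally eYFP-tagged A3F were seeded, incubated overnight at 37 deg C, dosed with compound, incubated overnight again at 37 deg C. Yellow fluorescence (Ex 488/Em 500-530) reported blocked Vif-mediated A3F-eYFP degradation.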
PINK1 expr mod: modulators of PINK1 expression; PINK1 immunofluorescence, high-content cytometry, 24 h; Potency, µM (series often up to 76.6 µM), inactives show top-dose activation (PINK1 increase), actives largely listed as activators; 410,000 compounds, 0.2% hits; AID 624263; active = well fitted activation curve with a large enough effect; inconclusive = small, poorly fitted or top-dose-only effect; cell line not stated here; also: potency is read from the fitted curve at half-maximal effect; % of control where 0% means no effect; nearly all actives have a fitted effect of over 65% in size
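A stable cell line was treated with compounds at 5 concentrations for 24 hours, with CCCP as control. PINK1 levels and mitochondrial localization were measured by immunofluorescence with mitochondrial, cell and nuclear markers after fixation, read by laser-scanning cytometry.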
PTHR1 ag: PTHR1 (human) receptor agonism | Potency, µM (doses to about 115 µM), without a hit: at the highest dose activation, usual class: activators | 410,000 compounds, 0.075% hits | Q03431 | HEK293 GP2 PTHR1 cells, GloSensor cAMP luminescence, 1 h; also: potency is read from the fitted curve at half-maximal effect; nearly all actives have a fitted effect of over 55% in size
Target sequence (Q03431 whole entry, looked up): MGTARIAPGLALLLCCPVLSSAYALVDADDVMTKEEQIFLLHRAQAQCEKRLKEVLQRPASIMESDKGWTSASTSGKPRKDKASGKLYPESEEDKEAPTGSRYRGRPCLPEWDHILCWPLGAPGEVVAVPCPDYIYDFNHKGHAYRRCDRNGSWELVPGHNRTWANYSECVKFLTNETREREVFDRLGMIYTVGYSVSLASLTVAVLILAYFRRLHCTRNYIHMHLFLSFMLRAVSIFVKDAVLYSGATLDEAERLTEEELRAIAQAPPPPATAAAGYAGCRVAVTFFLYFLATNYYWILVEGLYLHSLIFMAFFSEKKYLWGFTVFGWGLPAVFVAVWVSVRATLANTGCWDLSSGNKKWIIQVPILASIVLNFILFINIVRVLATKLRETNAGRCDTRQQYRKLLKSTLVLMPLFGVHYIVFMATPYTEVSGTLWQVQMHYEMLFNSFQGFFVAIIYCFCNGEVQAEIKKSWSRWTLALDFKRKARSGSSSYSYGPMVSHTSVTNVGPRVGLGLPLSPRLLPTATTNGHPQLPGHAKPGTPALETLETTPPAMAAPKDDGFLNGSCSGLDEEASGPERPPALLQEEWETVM
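HEK-293-derived GP2 cells expressing PTHR1 and a GloSensor cAMP reporter, 3,000/well, plated overnight, given luciferin plus IBMX (each 0.5 mM as added) for 1 h at 37 °C, then compound for 1 h at 37 °C. Luminescence was read after 15 min at room temperature.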
* = called active by the depositor; i = inactive; ? = inconclusive; / = not tested or not shown; ! = a repeat was not active; [ ] = another dose, or the depositor's remark. Unless noted, calls follow the shape of the dose curve; as a rule, active = well fitted curve in the direction sought with a large enough effect; inconclusive = small, poorly fitted or top-dose-only effect, or another doubt; inactive = no such curve, though single readings can be large; an effect the other way counts as inactive or inconclusive.

SMILES	LDHA inh	Vif-APOBEC3G blk	mIDH1 inhibitor	Vif-A3F inh	PINK1 expr mod	PTHR1 ag
CN(CC(=O)Nc1ccc(Cl)c(Cl)c1)C1CCCCC1	-5	-1%	3%	-8%	40µM*	-34%
COc1cc(C(=O)Oc2ccc3c(=O)c(-c4ccccc4)coc3c2)cc(OC)c1OC	-32*	/	/	/	/	/
Fc1ccc(CCNC(=S)c2cccs2)cc1	9	/	/	/	/	/
CCc1ccc(Nc2cc(=O)n(C3CCCCC3)c(=O)[nH]2)cc1	1	2%	-6%	-15%	28µM*	-1%[57.5 µM]
N#C/C(=C\c1ccc(N2CCOCC2)c([N+](=O)[O-])c1)c1nc2ccccc2[nH]1	-11	0%	7%	9%	-2%	-41%
CCN(CC)c1ccc(C=NNc2ccc([N+](=O)[O-])cn2)cc1	-1	?	-7%	3.5µM*	24%	i
O=C(CSc1ncnc2c1oc1ccccc12)NC1CCCCCC1	10	/	/	/	/	/
CCN1C(=O)/C(=C2/Sc3ccc(OC)cc3N2C)SC1=Nc1ccc(OC)cc1	9	-3%	4%	-13%	7%	-8%
CCc1ccc(C(=O)C(C)OC(=O)c2ccc(OCC(N)=O)cc2)cc1 (stereo not drawn)	1	/	/	/	/	/
COc1cccc2ccc(CC(O)(c3ccccc3)c3ccccc3)nc12	1	-3%	10%	0%	40µM*	i
NNC(=O)Nc1ccccc1	11	/	/	/	/	/
O=C(NC(=S)Nc1cccc(Cl)c1N1CCCCC1)c1ccc2c(c1)OCCO2	-5	-18%	1%	?	7%	-28%
Nc1c(C(=O)Nc2nc3ccccc3s2)sc2nc(-c3cccs3)ccc12	-17	11µM*	-7%	7.9µM*	-5%	-93%
CCOc1ccc(C(=O)Nc2ccc3oc(-c4ccccc4C)nc3c2)cc1	-2	/	/	/	/	/
Cc1cc(C)nc(/N=C(\N)Nc2ccc(C(C)C)cc2)n1	1	0%	6%	-6%	40µM*	-20%
COc1nnc(-c2ccc(C)c(S(=O)(=O)NC(C)C)c2)c2ccccc12	-4	-7%	26%	-16%	1%	-9%
Cc1[nH]c2ccccc2c1/C=N/N=C(c1ccccc1)c1ccccc1	0	/	/	/	/	/
Cc1cc(C(=O)OCC(=O)c2cccc3ccccc23)c2ccccc2n1	-35*	/	/	/	/	/
Cc1ccc([N+](=O)[O-])cc1N=Nc1c(C)[nH]n(C(N)=S)c1=O	-2	-1%	-7%	0%	1%	i
Cc1ccc(NC(=O)/C(C#N)=C/c2ccc(C)s2)c(C)c1	-1	11µM*	-1%	?	12%	i
Cc1c(CC(=O)NCCCC(=O)O)c(=O)oc2cc3occ(-c4ccccc4)c3cc12	-5	-9%	-2%	15%	1%	?
N=C1/C(=C\c2coc3ccccc3c2=O)C(=O)N=C2SC(c3ccncc3)=NN12	2	?	?	25µM*	2%	-10%
Cc1ccc(S(=O)(=O)c2nnn3c2nc(NCc2ccccc2)c2sccc23)cc1	-7	-2%	-6%	-2%	9%	-46%
CCCC(=O)N1CCC(C(=O)Nc2cc(C)ccn2)CC1	-3	/	/	/	/	/
CN(C)c1ncccc1CNC(=O)Cc1ccc(F)cc1	1	/	/	/	/	/
CCOC(=O)c1cc(-c2ccccc2)n(CCC(=O)Nc2ccc(C(F)(F)F)cc2)c1C	3	2%	5%	-18%	40µM*	-91%
O=C(OCc1ccccc1)N1CCC2CC1c1cc(N3CCNCC3)ccc12 (stereo not drawn)	-31*	1%	-14%	-9%	4%	-33%
Cc1ccc2nc(C)cc(C(=O)OC(C)C(=O)NCC(C)C)c2c1 (stereo not drawn)	-30*	/	/	/	/	/
Cn1c(=O)c(C#N)c(-c2ccc(F)cc2)c2cc(C(=O)c3cc(Cl)cc(Cl)c3O)cnc21	7	-3%	0%	-3%	25µM*	-86%
